# Test results taken from PubChem BioAssay AID771 (SRMLSC, 2007).
# In all, about 3,300 compounds went through this assay and about 55 (2%) were called active.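 How the source made its calls: active means growth inhibition above 90%, meaning viable cell count by imaging cut by more than 90% versus vehicle controls; inactive means growth inhibition below 90%.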 The full list was thinned out, with actives kept by preference.
# Assay: HT29 colon tumor cell growth inhibition, primary screen, imaging, high content imaging, 48 h, CellTiter-Glo (AID 771);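 on condensed nuclei: condensed means Hoechst nuclear area under control median minus 1.5 SD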
# Conditions: HCS imaging cell count, at 10 µM, stronger effect = higher value; for condensed nuclei: measured here: percent cells with condensed nuclei
# [1] = measured here: ATP CellTiter-Glo viability inhibition
Compound,growth inhibition,condensed nuclei [%],growth inhibition [1] [%]
C=CC(O)Cc1c(C)n[nH]c1C (configuration not stated),-31.7% (inactive),2.84,7.27
CCN1CCc2c(C#N)c(NCc3ccccc3)nc(N(CC)CC)c2C1,-3.81% (inactive),2.33,-0.65
CCOc1ccc(C2/C(=C(/O)c3ccc(F)cc3)C(=O)C(=O)N2CCCN(C)C)cc1 (configuration not stated),28.1% (inactive),5.22,-5.46
N#CC1=C(SCC(=O)c2ccc(Cl)cc2)NC2=C(C(=O)CCC2)C1c1ccco1 (configuration not stated),92.8% (active),7.89,78.2
CC1CN(C2CCN(C(=O)COc3ccccc3)CC2)CC(C)O1 (configuration not stated),-1.5% (inactive),2.3,-3.33
CCCOC(=O)CSC1=C(C#N)C(c2ccc3c(c2)OCO3)CC(=O)N1 (configuration not stated),75.6% (inactive),7.29,56.6
O=C(O)CC(C(=O)N(c1ccccc1)c1ccccc1)N1CCOCC1 (configuration not stated),-4.04% (inactive),1.81,-10.5
C=CCNc1nc(NCc2ccccc2)c(C#N)c2c1CN(C)CC2,95.6% (active),12.5,82.7
CCCOc1ccc2nc(NC(=O)OC)[nH]c2c1,78.7% (inactive),35.7,
COc1ccc(C(C)=O)cc1CSCCC(=O)O,-39.8% (inactive),1.66,-10.3
CCN1CCc2c(C#N)c(N3CCOCC3)nc(NCc3ccccc3)c2C1,21.2% (inactive),2.32,14.1
c1cncc(-c2nnc3sc(-c4ccco4)nn23)c1,28% (inactive),21.4,26.6
CCCOc1ccc(/C(O)=C2/C(=O)C(=O)N(CCCN3CCOCC3)C2c2ccncc2)cc1 (configuration not stated),-41.6% (inactive),2.83,-15.8
Clc1ccc2[nH]c3c(NCCN4CCOCC4)ncnc3c2c1,90.1% (active),8.91,74.8
N#CC1=C(SCC(=O)c2ccc(Br)cc2)NC2=C(C(=O)CCC2)C1c1ccco1 (configuration not stated),68.9% (inactive),7.14,54.1
N=c1c2c(-c3ccccc3)c(-c3ccccc3)n(Cc3ccccc3)c2ncn1CCCn1ccnc1,99.7% (active),41.1,97.2
COc1ccccc1Nc1ncnc2c1cnn2-c1cccc(C)c1,30.4% (inactive),2.98,-0.29
CCCn1nnc(NC(=O)c2cc(Br)cc(Br)c2OC)n1,-8.21% (inactive),7.92,-15.1
CNCCCC12CCC(c3ccccc31)c1ccccc12,95% (active),18.3,
O=C1[C@@H]2[C@H](C(=O)N1O)[C@H]1C=C[C@@H]2C1,1.8% (inactive),1.79,-19.1
O=C(O)c1ccc(C2CCCCC2)cn1,-17.2% (inactive),0.69,-12.9
CCOC(=O)c1[nH]c2ccc(F)cc2c1N=C(C)N(CC)CC,-6.13% (inactive),2.07,-22.6
COC(=O)c1ccc(Nc2cc(C)nc(-c3ccccc3O)n2)cc1,12.1% (inactive),10.7,23
